Caspase-3 activation data for 31 compounds are collected here from PubChem BioAssay (NCATS).

“And” between values parts separate entries of the source, which are not always exact repeats. Equal values may be shown once. Values without a mark were called inactive. The source made the active and inactive calls. Calls follow the shape of the dose curve; as a rule, active = well fitted activation curve with a large enough effect; inconclusive = small, poorly fitted or top-dose-only effect, or effect the other way; inactive = flat fitted curve, though single readings scatter.

The experiment in a line: Cellular Toxicity (caspase-3) Renal Proximal Tubule (AID 667).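 Also: cells exposed to compound for 16 hours at 37 °C before detection; 0% = DMSO basal and 100% = 10 µM staurosporine.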 As to conditions: renal proximal tubule cells; at 91.7 µM (top of the series) unless noted. An excerpt:
NIH Chemical Genomics Center [NCGC]
NIH Molecular Libraries Screening Centers Network [MLSCN]
National Institutes of Environmental Health Sciences [NIEHS]
National Toxicology Program [NTP]
We have developed a 1536-well cell-based assay for quantitative high throughput screening (qHTS) against a number of cell lines to determine in vitro caspase 3/7 activity of small molecules. This particular assay uses the primary kidney proximal tubule cells freshly isolated from rat.
NCGC Assay Protocol Summary:
The Caspase-Glo 3/7 assay (Promega) is a homogeneous method to measure caspase-3 and caspase-7 activities in cultured cells. The quantitation of caspase 3/7 activity is based on the cleavage of a peptide-aminoluciferin substrate. After caspase cleaves the substrate the free aminoluciferin is liberated and serves as the substrate of luciferase, which generates the light. The luminescent signal is proportional to the amount of caspase 3/7 activity present.
Using the Caspase-Glo 3/7 assay, the amount of caspase 3/7 activity was measured in the rat kidney proximal tubule cells with complete culture medium following compound treatment for 16 hours. The assay was performed in opaque white 1536-well plates. In the screen, staurosporine and doxorubicin were used as positive controls. Library compounds were measured for their ability to cause the activation of caspase 3/7 in the cell line, as reflected by an increase in luminescence signal, in a concentration-dependent manner. Data were normalized to the controls for basal activity (DMSO only) and 100% stimulation (10 uM staurosporine). AC50 values were determined from concentration-response data modeled with the standard Hill equation.
qHTS protocol for caspase 3/7 assay in rat kidney proximal tubule cells
[Step] [Parameter] [Value] [Description]
1. Reagent; 5 uL; 1000 rat kidney proximal tubule cells/well
2. Time; 5 hr; 37 °C incubation
4. Controls; 23 nL; doxorubicin 7 pM to 100 uM & staurosporine 1.4 pM to 20 uM
5. Time; 16 hr; 37 °C incubation
6. Reagent; 5 uL; Caspase-Glo 3/7 reagent
7. Time; 1 hr; Room Temperature
8. Detection; Luminescence; Viewlux plate reader
Keywords: caspase 3/7, apoptosis, rat kidney proximal tubule cells, luminescence, NTPHTS, NTPHTS_NCGC, NIEHS, EPA, DSSTox, MLSMR, MLSCN, NIH Roadmap, qHTS, NCGC
Take `O=C/C=C/c1ccccc1`: the caspase-3 activation is 0.729% and 4.55%.

Regarding `CCCCCCCCOC(=O)c1ccccc1C(=O)OCCCCCCCC`, the caspase-3 activation was -2.49%.

For the compound `C[C@H]1CC[C@@H]2[C@@H](C)[C@H]3[C@H](C[C@H]4[C@@H]5CC=C6CC(O[C@@H]7O[C@H](CO)[C@H](O)[C@H](O[C@@H]8O[C@H](CO)[C@@H](O)[C@H](O)[C@H]8O)[C@H]7O[C@H]7O[C@@H](C)[C@H](O)[C@@H](O)[C@H]7O)CC[C@]6(C)[C@H]5CC[C@]34C)N2C1` (stereo partly specified), the caspase-3 activation is 5.75%.

Regarding `COc1ccc2c(c1OC)C(=O)OC2C1c2cc3c(cc2CCN1C)OCO3` (stereo unspecified), the caspase-3 activation is -5.84%.

With `O=CC=O`, the caspase-3 activation was -5.02% [at 91.7 µM, primary cells freshly taken from rat, solvent-only wells 0%, staurosporine 100%].

In the case of `NNC(N)=O`, the caspase-3 activation is 4.27%.

Regarding `C=CCN=C=S`, the caspase-3 activation is -1.14% [at 91.7 µM, primary cells freshly taken from rat, solvent-only wells 0%, staurosporine 100%].

For the compound `Clc1ccccc1Cl`, the caspase-3 activation is 5.14% [at 91.7 µM, primary cells freshly taken from rat, solvent-only wells 0%, staurosporine 100%].

On to `O=[N+]([O-])c1ccccc1`, for which the caspase-3 activation was 0.615%.

For the compound `CC(C)(C)c1cc(O)ccc1O`, the caspase-3 activation is -12.4% and -3.67%.

For `Oc1cc(Cl)c(Cl)cc1Cl`, the caspase-3 activation is 4.35%.

`O=C1C2CC=CCC2C(=O)N1SC(Cl)(Cl)Cl` (stereo unspecified): the caspase-3 activation is -14.4% and -19.5%.

On to `[Cl-].[Cl-].[Hg+2]`, for which the caspase-3 activation is -16%.

Regarding `S=C=S`, the caspase-3 activation was 4.15% [at 91.7 µM, primary cells freshly taken from rat, solvent-only wells 0%, staurosporine 100%].

On to `C[C@H]1CCC[C@H](O)CCCCCc2cc(O)cc(O)c2C(=O)O1`, for which the caspase-3 activation is -5.62%.

Take `[O]=[Cd]`: the caspase-3 activation was 7.8% [at 91.7 µM, primary cells freshly taken from rat, solvent-only wells 0%, staurosporine 100%].

As to `[O]=[Cr](=[O])([OH])[O][Cr](=[O])(=[O])[OH]`, the caspase-3 activation is 101% (active).

For the compound `O=[N+]([O-])c1ccc(F)c([N+](=O)[O-])c1`, the caspase-3 activation was -20.3%.

In the case of `ClC=C(Cl)Cl`, the caspase-3 activation was -7.81% [at 91.7 µM, primary cells freshly taken from rat, solvent-only wells 0%, staurosporine 100%].

Turning to `CCOC(=O)c1ccccc1C(=O)OCC`, the caspase-3 activation is 7.7% and 0.83%.

With `ClCC1CO1` (stereo unspecified), the caspase-3 activation is 0.815% [at 91.7 µM, primary cells freshly taken from rat, solvent-only wells 0%, staurosporine 100%].

With `O=C1C=CC(=O)C=C1`, the caspase-3 activation was 4.64%.

On to `O=Cc1ccco1`, for which the caspase-3 activation was -8.6% [at 91.7 µM, primary cells freshly taken from rat, solvent-only wells 0%, staurosporine 100%].

`CC(C)CCON=O`: the caspase-3 activation was -0.158%.

Turning to `ClC(Cl)(Cl)Cl`, the caspase-3 activation was 5.92% and -10.1%.

In the case of `CC(C)Nc1ccc(Nc2ccccc2)cc1`, the caspase-3 activation is 11.6% [at 91.7 µM, primary cells freshly taken from rat, solvent-only wells 0%, staurosporine 100%].

Consider `O=C1CCO1`, for which the caspase-3 activation is -9.04% [at 91.7 µM, primary cells freshly taken from rat, solvent-only wells 0%, staurosporine 100%].

With `O=C(O)C(Cl)(Cl)Cl`, the caspase-3 activation was -2.66% and 2.21%.

Consider `CCCCCl`, for which the caspase-3 activation is 1.64% [at 91.7 µM, primary cells freshly taken from rat, solvent-only wells 0%, staurosporine 100%].

On to `COC1=CC(=O)O[C@@H](/C=C/c2ccccc2)C1`, for which the caspase-3 activation is -6.32%.

As to `C[C@]12CCC(=O)C[C@@H]1CC[C@@H]1[C@@H]2CC[C@]2(C)[C@@H](O)CC[C@@H]12`, the caspase-3 activation was 0.8%.
